# From PMC5540273 (PLoS ONE, 2017)
# Read-outs that look alike come from different tables or passages of the source.
# Columns and labels:
# ERK1 = system: T1, ERK1; details: concentration: 1 μM, replicates: in singlicate; n = 1
# T1 construct: gene MAPK3
# ERK2 = system: T2, ERK2; details: concentration: 1 μM, replicates: in singlicate; n = 1
# T2 construct: gene MAPK1
# ERK3 = system: T3, ERK3; details: concentration: 1 μM, replicates: in singlicate; n = 1
# T3 construct: gene MAPK6
# ERK4 = system: T4, ERK4; details: concentration: 1 μM, replicates: in singlicate; n = 1
# T4 construct: gene MAPK4
# ERK5 = system: T5, ERK5; details: concentration: 1 μM, replicates: in singlicate; n = 1
# T5 construct: gene MAPK7
# ERK8 = system: T6, ERK8; details: concentration: 1 μM, replicates: in singlicate; n = 1
# T6 construct: gene MAPK15
# ERN1 = details: concentration: 1 μM, replicates: in singlicate; n = 1
# FAK = system: T7, FAK; details: n = 1
# T7 construct: gene PTK2
# FER = details: concentration: 1 μM, replicates: in singlicate; n = 1
# FES = details: concentration: 1 μM, replicates: in singlicate; n = 1
# FGFR1 = details: concentration: 1 μM, replicates: in singlicate; n = 1
# FGFR2 = details: concentration: 1 μM, replicates: in singlicate; n = 1
# FGFR3 = details: concentration: 1 μM, replicates: in singlicate; n = 1
# FGFR4 = details: concentration: 1 μM, replicates: in singlicate; n = 1
# FGR = details: concentration: 1 μM, replicates: in singlicate; n = 1
# FLT1 = details: concentration: 1 μM, replicates: in singlicate; n = 1
# FLT3-autoinhibited = details: concentration: 1 μM, replicates: in singlicate; n = 1
# FLT3 = details: concentration: 1 μM, replicates: in singlicate; n = 1
# FLT4 = details: concentration: 1 μM, replicates: in singlicate; n = 1
# FRK = details: concentration: 1 μM, replicates: in singlicate; n = 1
# [1] = concentration: 1 μM, replicates: in singlicate
# 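Also: KINOMEscan kinase panel screen.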
structure (smiles),measurement,setting,value
CN(c1ccc(NC(=O)Nc2cccc(Cl)c2)cc1)c1ccnc(N)n1.Cl [GW830707],%Inh,ERK1,0%
same,%Inh,ERK2,12%
same,%Inh,ERK3,0%
same,%Inh,ERK4,0%
same,%Inh,ERK5,0%
same,%Inh,ERK8,6%
same,%Inh,ERN1,32%
same,%Inh,FAK; [1],15%
same,%Inh,FER,9%
same,%Inh,FES,19%
same,%Inh,FGFR1,9%
same,%Inh,FGFR2,0%
same,%Inh,FGFR3,0%
same,%Inh,FGFR4,7%
same,%Inh,FGR,4%
same,%Inh,FLT1,97.1%
same,%Inh,FLT3-autoinhibited,56%
same,%Inh,FLT3,97.6%
same,%Inh,FLT4,60%
same,%Inh,FRK,49%
COc1ccc(C2=C(Nc3cccc(O)c3)C(=O)NC2=O)cc1 [SB-390766],%Inh,ERK1,0%
same,%Inh,ERK2,0%
same,%Inh,ERK3,6%
same,%Inh,ERK4,22%
same,%Inh,ERK5,100%
same,%Inh,ERK8,15%
same,%Inh,ERN1,20%
same,%Inh,FAK; [1],98.1%
same,%Inh,FER,0%
same,%Inh,FES,0%
same,%Inh,FGFR1,0%
same,%Inh,FGFR2,0%
same,%Inh,FGFR3,0%
same,%Inh,FGFR4,27%
same,%Inh,FGR,0%
same,%Inh,FLT1,5%
same,%Inh,FLT3-autoinhibited,0%
same,%Inh,FLT3,0%
same,%Inh,FLT4,35%
same,%Inh,FRK,11%
CS(=O)(=O)c1cccc(CNc2nc(Nc3ccc4c(c3)CCC(=O)N4)ncc2C(F)(F)F)c1,%Inh,ERK1,0%
same,%Inh,ERK2,17%
same,%Inh,ERK3,0%
same,%Inh,ERK4,0%
same,%Inh,ERK5,15%
same,%Inh,ERK8,90%
same,%Inh,ERN1,0%
same,%Inh,FAK; 1 µM,100%
same,%Inh,FER,0%
same,%Inh,FES,12%
same,%Inh,FGFR1,63%
same,%Inh,FGFR2,65%
same,%Inh,FGFR3,36%
same,%Inh,FGFR4,32%
same,%Inh,FGR,0%
same,%Inh,FLT1,77%
same,%Inh,FLT3-autoinhibited,54%
same,%Inh,FLT3,99%
same,%Inh,FLT4,89%
same,%Inh,FRK,0%
Cc1ccc(NC(=O)c2ccnc(N3CCCCC3)c2)cc1-c1ccc(C(=O)NCC2CC2)cc1 [GW775610],%Inh,ERK1,37%
same,%Inh,ERK2,9%
same,%Inh,ERK3,0%
same,%Inh,ERK4,21%
same,%Inh,ERK5,6%
same,%Inh,ERK8,0%
same,%Inh,ERN1,70%
same,%Inh,FAK; [1],0%
same,%Inh,FER,4%
same,%Inh,FES,4%
same,%Inh,FGFR1,4%
same,%Inh,FGFR2,10%
same,%Inh,FGFR3,2%
same,%Inh,FGFR4,0%
same,%Inh,FGR,0%
same,%Inh,FLT1,36%
same,%Inh,FLT3-autoinhibited,6%
same,%Inh,FLT3,72%
same,%Inh,FLT4,0%
same,%Inh,FRK,32%
Fc1cc(Cl)ccc1Nc1ccnc2cc(-c3ccc(CN4CCOCC4)o3)ccc12 [GW560109],%Inh,ERK1,12%
same,%Inh,ERK2,0%
same,%Inh,ERK3,0%
same,%Inh,ERK4,0%
same,%Inh,ERK5,0%
same,%Inh,ERK8,19%
same,%Inh,ERN1,16%
same,%Inh,FAK; [1],0%
same,%Inh,FER,6%
same,%Inh,FES,0%
same,%Inh,FGFR1,40%
same,%Inh,FGFR2,33%
same,%Inh,FGFR3,26%
same,%Inh,FGFR4,30%
same,%Inh,FGR,91.2%
same,%Inh,FLT1,86%
same,%Inh,FLT3-autoinhibited,6%
same,%Inh,FLT3,53%
same,%Inh,FLT4,88%
same,%Inh,FRK,86%
Nc1ncc(-c2ccc3nccc(-c4ccncc4)c3c2)cc1S(=O)(=O)N1CCCCC1 [GSK1693850],%Inh,ERK1,0%
same,%Inh,ERK2,0%
same,%Inh,ERK3,0%
same,%Inh,ERK4,13%
same,%Inh,ERK5,11%
same,%Inh,ERK8,38%
same,%Inh,ERN1,1%
same,%Inh,FAK; [1],0%
same,%Inh,FER,32%
same,%Inh,FES,0%
same,%Inh,FGFR1,0%
same,%Inh,FGFR2,84%
same,%Inh,FGFR3,16%
same,%Inh,FGFR4,0%
same,%Inh,FGR,23%
same,%Inh,FLT1,7%
same,%Inh,FLT3-autoinhibited,0%
same,%Inh,FLT3,2%
same,%Inh,FLT4,0%
same,%Inh,FRK,1%
CSc1ccc(NC2=C(c3ccc(Cl)cc3)C(=O)NC2=O)cc1 [SB-317658],%Inh,ERK1,9%
same,%Inh,ERK2,29%
same,%Inh,ERK3,11%
same,%Inh,ERK4,0%
same,%Inh,ERK5,0%
same,%Inh,ERK8,13%
same,%Inh,ERN1,47%
same,%Inh,FAK; [1],7%
same,%Inh,FER,0%
same,%Inh,FES,29%
same,%Inh,FGFR1,0%
same,%Inh,FGFR2,9%
same,%Inh,FGFR3,6%
same,%Inh,FGFR4,0%
same,%Inh,FGR,29%
same,%Inh,FLT1,5%
same,%Inh,FLT3-autoinhibited,5%
same,%Inh,FLT3,1%
same,%Inh,FLT4,3%
same,%Inh,FRK,0%
CN(C)CCOc1ccc(-c2cc(-c3ccc(Cl)c(O)c3)c(-c3ccncc3)[nH]2)cc1.Cl.Cl [SB-684387],%Inh,ERK1,0%
same,%Inh,ERK2,0%
same,%Inh,ERK3,0%
same,%Inh,ERK4,40%
same,%Inh,ERK5,13%
same,%Inh,ERK8,7%
same,%Inh,ERN1,39%
same,%Inh,FAK; [1],0%
same,%Inh,FER,10%
same,%Inh,FES,10%
same,%Inh,FGFR1,0%
same,%Inh,FGFR2,1%
same,%Inh,FGFR3,30%
same,%Inh,FGFR4,15%
same,%Inh,FGR,73%
same,%Inh,FLT1,0%
same,%Inh,FLT3-autoinhibited,17%
same,%Inh,FLT3,0%
same,%Inh,FLT4,1%
same,%Inh,FRK,82%
Cc1ccc(Nc2ccnc(Nc3ccc(C)c(F)c3)n2)cc1O.Cl [GW582868],%Inh,ERK1,0%
same,%Inh,ERK2,0%
same,%Inh,ERK3,0%
same,%Inh,ERK4,0%
same,%Inh,ERK5,26%
same,%Inh,ERK8,43%
same,%Inh,ERN1,0%
same,%Inh,FAK; [1],0%
same,%Inh,FER,1%
same,%Inh,FES,0%
same,%Inh,FGFR1,1%
same,%Inh,FGFR2,0%
same,%Inh,FGFR3,12%
same,%Inh,FGFR4,5%
same,%Inh,FGR,85%
same,%Inh,FLT1,46%
same,%Inh,FLT3-autoinhibited,0%
same,%Inh,FLT3,59%
same,%Inh,FLT4,72%
same,%Inh,FRK,92.9%
NCCC(NC(=O)c1cc(Br)c(-c2ccnc3[nH]ccc23)s1)c1ccccc1.O=C(O)C(F)(F)F.O=C(O)C(F)(F)F (centres unmarked) [GSK1307810],%Inh,ERK1,4%
same,%Inh,ERK2,0%
same,%Inh,ERK3,7%
same,%Inh,ERK4,0%
same,%Inh,ERK5,0%
same,%Inh,ERK8,33%
same,%Inh,ERN1,22%
same,%Inh,FAK; [1],9%
same,%Inh,FER,3%
same,%Inh,FES,0%
same,%Inh,FGFR1,73%
same,%Inh,FGFR2,74%
same,%Inh,FGFR3,45%
same,%Inh,FGFR4,36%
same,%Inh,FGR,13%
same,%Inh,FLT1,73%
same,%Inh,FLT3-autoinhibited,25%
same,%Inh,FLT3,88%
same,%Inh,FLT4,39%
same,%Inh,FRK,22%
